The nature of test [1]: resazurin metabolic signal in HepG2 cells – cell-based, resazurin fluorescence, 24 h, PK04 Diversity Set, profiling panel (AID 1172). Note: test concentration not given here. As to conditions: HepG2 viability, higher = more signal. For orientation: Alamar Blue is a resazurin reagent that responds to reducing activity.
The nature of test [2]: budding yeast growth changes without added modifier – OD600, strain BY4716, 24 h, basal condition, primary screen (AID 1173). The following applies: S. cerevisiae BY4716 growth, OD600, 24 h; higher = more signal, called active from +8 up or from −8 down.
A short description of test [3]: viability profiling in MM1S myeloma cells – cell-based, resazurin fluorescence, basal, 24 h, PK04 Diversity Set, profiling panel (AID 1174).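 Note: MM1S multiple myeloma cell line; test concentration not given here.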 As to conditions: higher = more signal, called active from +8 up or from −8 down.
The target in test [4] is Dihydroorotate dehydrogenase (quinone), mitochondrial (Plasmodium falciparum (isolate 3D7)) (UniProt Q08210). As to the kind of experiment: inhibition of P. falciparum DHODH – biochemical, C-terminal His tag, absorbance 600 nm, primary screen (AID 1175).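 Note: recombinant parasite enzyme with a five histidine tag at its C terminus; test concentration not given here.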 The following applies: PfDHODH enzyme, DCIP absorbance 600 nm; higher = more signal, called active from +8 up or from −8 down.
Chain of Dihydroorotate dehydrogenase (quinone), mitochondrial (Plasmodium falciparum (isolate 3D7)) (Q08210 whole entry, looked up): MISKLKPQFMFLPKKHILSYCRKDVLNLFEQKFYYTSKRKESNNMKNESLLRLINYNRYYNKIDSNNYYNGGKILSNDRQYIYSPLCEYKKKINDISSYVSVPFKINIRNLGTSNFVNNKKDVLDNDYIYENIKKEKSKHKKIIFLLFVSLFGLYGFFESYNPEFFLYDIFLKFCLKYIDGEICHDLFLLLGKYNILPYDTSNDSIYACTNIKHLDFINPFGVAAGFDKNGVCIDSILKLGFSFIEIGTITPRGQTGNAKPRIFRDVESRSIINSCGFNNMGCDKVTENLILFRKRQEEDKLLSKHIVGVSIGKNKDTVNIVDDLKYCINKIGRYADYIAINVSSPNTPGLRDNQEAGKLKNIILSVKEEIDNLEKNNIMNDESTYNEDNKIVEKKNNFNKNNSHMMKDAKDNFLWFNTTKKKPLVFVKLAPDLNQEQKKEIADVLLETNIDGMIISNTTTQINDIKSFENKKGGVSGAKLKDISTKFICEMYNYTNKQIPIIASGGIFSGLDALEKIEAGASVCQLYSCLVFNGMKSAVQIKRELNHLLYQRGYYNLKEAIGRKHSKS

Test [5] is described as follows: inhibition of PAO1 biofilm formation – strain PAO1, LB-PBS medium, absorbance 600 nm, primary screen (AID 1176). Note: test concentration not given here. As to conditions: P. aeruginosa PAO1 growth/biofilm, A600, 12 h; higher = more signal.
The nature of test [6]: growth modulation of vineyard yeast isolate – strain RM11-1a, OD600, basal, 24 h, primary screen (AID 1177).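 Note: cultures grown under basal conditions with no added stressor; test concentration not given here.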 The following applies: S. cerevisiae RM11-1a growth, OD600, 24 h; higher = more signal, called active from +8 up or from −8 down.
Test [7] is described as follows: growth of efflux-deficient E. coli DRC39 – strain DRC39, OD650, 24 h, E. coli filamentation inducers, primary screen (AID 1178).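 Note: growth measured as culture turbidity by optical density at 650 nm; test concentration not given here.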 As to conditions: E. coli DRC39 acrAB, higher = more signal, called active from +8 up or from −8 down.
Test [8] can be described thus: growth of efflux-deficient E. coli DRC39 – strain DRC39, OD650, 48 h, E. coli filamentation inducers, primary screen (AID 1179).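 Note: screen aims at cell division blockers that make cells filament.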 The following applies: E. coli DRC39 delta-acrAB growth, higher = more signal, called active from +8 up or from −8 down.
A short description of test [9]: viability profiling in RPMI8226 myeloma cells – cell-based, resazurin fluorescence, basal, 24 h, PK04 Diversity Set, profiling panel (AID 1180).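 Note: RPMI8826 multiple myeloma cell line at 5000 cells per well; test concentration not given here.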 As to conditions: higher = more signal.
Test [10] has as its target E3 ubiquitin-protein ligase XIAP (Homo sapiens) (UniProt P98170). As to the kind of experiment: small molecules binding XIAP protein – biophysical, small-molecule microarray, fluorescence 635 nm, primary screen (AID 1181).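 Note: score merges 667 nm emission and signal to noise over triplicate slides.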 The following applies: higher = more signal.

The source made the active and inactive calls. Unless noted, the rule behind the calls is not given here.

Chain of E3 ubiquitin-protein ligase XIAP (Homo sapiens) (P98170 whole entry, looked up): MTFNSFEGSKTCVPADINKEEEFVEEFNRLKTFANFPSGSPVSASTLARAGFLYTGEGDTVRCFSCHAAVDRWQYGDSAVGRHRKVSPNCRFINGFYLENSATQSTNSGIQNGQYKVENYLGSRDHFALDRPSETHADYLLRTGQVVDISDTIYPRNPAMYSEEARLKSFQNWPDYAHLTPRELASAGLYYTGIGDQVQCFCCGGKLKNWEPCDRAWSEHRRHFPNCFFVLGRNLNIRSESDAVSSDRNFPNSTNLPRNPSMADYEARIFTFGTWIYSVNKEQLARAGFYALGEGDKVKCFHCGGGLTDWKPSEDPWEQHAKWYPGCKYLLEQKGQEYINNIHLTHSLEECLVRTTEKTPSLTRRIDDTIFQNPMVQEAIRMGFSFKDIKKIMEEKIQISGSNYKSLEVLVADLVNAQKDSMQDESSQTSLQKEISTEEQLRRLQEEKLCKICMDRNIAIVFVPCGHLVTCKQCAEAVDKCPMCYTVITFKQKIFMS

Turning to `CCOC(=O)C[C@H]1[C@H](OC(=O)c2cc3ccccc3oc2=O)[C@@H](NC(=O)c2ccc(-c3ccccc3)cc2)c2cc(OCCCO)ccc2N1C(=O)c1ccccc1`, the z-score in test [1] is -0.638; in [2], -1.79 (inactive); in test [3], -0.005 (inactive); in test [5], -0.329 (inactive); in test [6] it was -0.272 (inactive); in [7] it was -0.466 (inactive). Further, the z-score in [8] was -0.878 (inactive); in test [9] it was -0.24. In addition, the composite z-score was -2.74 (inactive) in test [4] and 0.164 in test [10].

For `COC(=O)CCCCCCC(=O)Nc1ccc(NC(=O)CCCC[P+](c2ccccc2)(c2ccccc2)c2ccccc2)cc1`, the z-score in test [1] is 1.45; in test [2], -1.95 (inactive); in test [3], 0.687 (inactive); in test [5], -1.01 (inactive); in test [6], 1.68 (inactive); in test [7], -17.1 (active). The z-score in [8] is -5.78 (inactive); in test [9], 0.347. Moreover, the composite z-score was -1.77 (inactive) in test [4] and -0.127 in test [10].

For the molecule `C=C(C)[C@@H]1CC=C(C(O)C2C=CC3C(=O)N(c4ccccc4)C(=O)C3N2Nc2ccccc2F)CC1` (stereo not given in full), the z-score in test [1] was -0.91; in test [2], 0.966 (inactive); in test [3], -0.773 (inactive); in [5], 1.51 (inactive); in test [6], 2.01 (inactive); in test [7], -0.96 (inactive). Besides, the z-score in [8] is -0.829 (inactive); in test [9] it was -1.09. Further, the composite z-score in [4] was 1.63 (inactive); in test [10], 0.0806.

Take `COC(=O)[C@@]1(Cc2ccccc2N=[N+]=[N-])N=C(c2ccc(OCCCO)cc2)O[C@H]1c1ccccc1N=[N+]=[N-]`: the z-score in test [1] was -4.43; in test [2], -0.596 (inactive); in test [3], -8.41 (active); in [5], 0.715 (inactive); in [6] it was 0.897 (inactive); in test [7], 2.12 (inactive). The values for the z-score in test [8] and in test [9] were 1.91 (inactive) and -6.83, respectively. Moreover, the composite z-score in test [4] is -0.071 (inactive); in test [10], 0.0296.

With `CCOC(=O)C1CCCCN1` (stereo not given), the z-score in test [1] is -0.241; in test [2] it was 0.466 (inactive); in test [3], 0.122 (inactive); in test [5], 0.0619 (inactive); in [6], 0.0958 (inactive); in [7], -0.33 (inactive). Moreover, the z-score in [8] is -0.0724 (inactive); in test [9], -0.809. The figures for the composite z-score in [4] and in test [10] were -0.254 (inactive) and -0.222, respectively.

With `COCCOC(=O)N1C(=O)[C@@]2(c3cc(C#Cc4ccc(OC)cc4)ccc31)[C@H](c1ccc(O)cc1)N1[C@H](c3ccccc3)[C@H](c3ccccc3)OC(=O)[C@H]1[C@@H]2C(=O)N1CCCCCCC1`, the z-score was -0.113 in test [1]; 0.603 (inactive) in test [2]; -0.431 (inactive) in test [3]; 0.213 (inactive) in test [5]; 0.266 (inactive) in test [6]; -0.551 (inactive) in test [7]. In addition, the z-score is -0.341 (inactive) in test [8] and -0.332 in [9]. The composite z-score was -0.15 (inactive) in test [4] and -0.158 in [10].

As to `N#Cc1ccc(NN2C(C(O)c3ccc(F)cc3)C=CC3C(=O)N(c4ccccc4)C(=O)C32)cc1` (stereo not given), the z-score in test [1] was -0.587; in test [2], -0.0167 (inactive); in test [3], -0.388 (inactive); in [5], 0.695 (inactive); in test [6] it was 0.222 (inactive); in test [7], -1.06 (inactive). The figures for the z-score in test [8] and in [9] were -0.405 (inactive) and -0.67, respectively. The composite z-score in [4] was 0.37 (inactive); in test [10], 0.0651.

On to `CC(C)(C)OC(=O)CC[C@@]1(C(=O)NCc2ccccc2)N=C(c2ccc(OCCCO)cc2)O[C@@H]1c1ccccc1N=[N+]=[N-]`, for which the z-score was -0.409 in test [1]; 0.381 (inactive) in test [2]; -1.36 (inactive) in test [3]; 1.2 (inactive) in [5]; 1.99 (inactive) in test [6]; 2.98 (inactive) in [7]. The figures for the z-score in test [8] and in test [9] were 0.914 (inactive) and -0.362, respectively. In addition, the values for the composite z-score in test [4] and in test [10] were 1.45 (inactive) and 0.23, respectively.

Take `CC(CO)N1C(=O)[C@@H]2[C@H]3C(=O)OCC=C[C@H]3OC23C=CCN(CCN2CCOCC2)C(=O)[C@@H]13` (stereo not given in full): the z-score in test [1] was 0.0843; in test [2], 0.0245 (inactive); in test [3], -0.622 (inactive); in test [5], -0.649 (inactive); in [6] it was -0.169 (inactive); in [7], -0.55 (inactive). The z-score is -0.733 (inactive) in [8] and -0.266 in [9]. The composite z-score is -0.0564 (inactive) in [4] and -0.0046 in test [10].

As for `OCC1CC(c2ccccc2)=NO1` (stereo not given), the z-score in test [1] is -0.107; in [2] it was -1.09 (inactive); in test [3] it was -0.85 (inactive); in test [5], -0.201 (inactive); in test [6] it was 0.309 (inactive); in test [7], -0.075 (inactive). The z-score in [8] is 0.194 (inactive); in test [9], 0.886. Further, the figures for the composite z-score in test [4] and in test [10] were -0.17 (inactive) and -0.158, respectively.

As to `COC(=O)c1c2oc(c1C(=O)OC)C(=O)N(C)Cc1cn(nn1)C[C@H](Cc1ccccc1)NC(=O)N[C@H](CO)CC2`, the z-score was -0.356 in [1]; 0.415 (inactive) in test [2]; -0.286 (inactive) in [3]; 0.0914 (inactive) in test [5]; 1.2 (inactive) in test [6]; -0.499 (inactive) in [7]. Moreover, the figures for the z-score in test [8] and in [9] were -0.913 (inactive) and -0.139, respectively. In addition, the values for the composite z-score in [4] and in [10] were 0.31 (inactive) and -0.0559, respectively.

On to `COc1ccc(CN(C2=CC[C@@]3(C(N)=O)C(=O)C(Cl)=C(Cl)C(=O)[C@@]3(C#N)C2)S(=O)(=O)c2ccc(Br)cc2)cc1`, for which the z-score is -0.275 in test [1]; -1.2 (inactive) in test [2]; -2.88 (inactive) in test [3]; 0.481 (inactive) in test [5]; -0.96 (inactive) in [6]; 0.506 (inactive) in test [7]. For the same molecule, the results for the z-score in test [8] and in test [9] were 0.575 (inactive) and -1.18, respectively. The results for the composite z-score in [4] and in test [10] were -4.12 (inactive) and 0.0937, respectively.

As for `CN(C)CCCNC(=O)[C@@]1(C)c2ccccc2C(=O)N(Cc2ccccc2)[C@H]1c1ccc(CO)cc1`, the z-score in test [1] is -0.834; in [2], 0.384 (inactive); in test [3], 0.367 (inactive); in test [5], 0.683 (inactive); in test [6] it was 0.861 (inactive); in test [7], -0.147 (inactive). For the same molecule, the values for the z-score in [8] and in [9] were -0.0983 (inactive) and 0.009, respectively. For the same molecule, the results for the composite z-score in test [4] and in test [10] were -0.106 (inactive) and 0.0155, respectively.

These data come from PubChem BioAssay.
